This is an account of results in the supplement of paper PMC6555819.

The experiment concerns RARa homodimer (NR concentration 270 nM). Kind of experiment: PBM binding z-score (relative to random genomic background probes); higher = stronger binding; sequences stand for … in GC…GCGATTGACAGCGTAGAATGAAGG
The method, boiled down:
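Binding buffer was PBS pH 7.4 with 2% milk, 0.02% Triton X-100, 1 mM DTT, 0.2 mg/mL BSA and 0.4 mg/ml salmon testes DNA. In it, ligand-free nuclear receptor dimers were incubated 1 h on custom Agilent 4×180K protein-binding microarrays carrying double-stranded probes. Antibodies against each partner (one per run) detected binding, and z-scores were calculated against random background probes after regression normalization of scanned fluorescence.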
With CGAACTAGGTAACCAGGACAGTGAAGAGGTTGGA, the PBM binding z-score was -0.648.
The value for CGAACTAGGTCAAAGGACAGTTAAAGGCGACGTA was 0.332; that for CGAACTAGGTCAAAGGACAGTGCAAGGCGACGTA was -0.256.
Take CGAACTAGGTTACCAGGACAGTGAAGAGGTTGGA: the PBM binding z-score is -0.114.
CGAACTAGGTCACCAGGAGAGTGAAGAGGTTGGA displayed a PBM binding z-score of -0.347.
ATATGTAGGTTAGGGTCATCCAGAAAGTAGGGAA had a PBM binding z-score of 2.64.
In turn, CGAACTAGGTCACCCGGACAGTGAAGAGGTTGGA yielded a PBM binding z-score of 0.174.
Sequence ATATGTAGGTTTGGGTCATTCAGAAAGTAGGGAA yielded a PBM binding z-score of 2.33.
CGAACTAGGTCAAAGGACAGGGAAAGGCGACGTA gave a PBM binding z-score of 0.0193.
Consider CGAACTAGGTCACAGGACAGTGAAAGGCGACGTA, for which the PBM binding z-score was 0.616.
Turning to CGAAATAGGTCACCAGGACAGTGAAGAGGTTGGA, the PBM binding z-score worked out at 1.35.
Turning to CGAACTAGGTCGAAGGACAGTGAAAGGCGACGTA, the PBM binding z-score was -0.8.
CGAACTAGTTCAAAGGACAGTGAAAGGCGACGTA: the PBM binding z-score turned out to be 0.148.
The sequence ATATGTAGGTTATGGTCATTCAGAAAGTAGGGAA had a PBM binding z-score of 1.24.
Sequence CGAACTAGGTTAAAGGACAGTGAAAGGCGACGTA displayed a PBM binding z-score of -0.221.
As to CGAACTAGGTCAAAGGACAGAGAAAGGCGACGTA, the PBM binding z-score worked out at 0.114.
Sequence CGAACTAGGTCACCAGGACAGTGATGAGGTTGGA came in with a PBM binding z-score of 0.546.
In turn, ATATGTAGGTTAGGGTCATGCAGAAAGTAGGGAA had a PBM binding z-score of 1.83.
On to CGAACTAGGTCAAAGGACAGTGACAGGCGACGTA, for which the PBM binding z-score worked out at 0.339.
As for CGTACTAGGTCAAAGGACAGTGAAAGGCGACGTA, the PBM binding z-score was 0.22.
ATACGTAGGTTAGGGTCATTCAGAAAGTAGGGAA gave a PBM binding z-score of 1.86.
As to ATATGTAGGTTAGGGTCATTAAGAAAGTAGGGAA, the PBM binding z-score stood at 1.97.
